Sampled rows, rich in hits. Any-hit rate of the full collection: about 10%.
HPGD inh = HPGD (human) dehydrogenase inhibition. P15428. purified HPGD, NADH fluorescence kinetic, PGE2 substrate. Potency, µM, without a hit: top-dose activity change, negative = inhibition, hits mostly inhibitors. 4.3% of 150,000 active. AID 894; further: potency means the concentration at half of the fitted maximal effect
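NADH formation kinetics: reaction with 30 uM PGE2 and 1 mM NAD+ (final), 20 nM enzyme, Tris-HCl pH 8 with Tween 20, after 15 min compound preincubation at room temperature. Fluorescence change, last versus first of five reads.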
ALDH1A1 block = blocks purified human ALDH1A1 activity | P00352 | 7.3% of 220,000 active | AID 1030 | Purified ALDH1A1, NADH fluorescence, propionaldehyde substrate | Potency, µM (top dose mostly 75.3 µM), for the others: top-dose activity, negative = inhibition, usual class: inhibitors;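 further: potency means the concentration at half of the fitted maximal effect; plate controls were no enzyme wells and a reference inhibitor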
LMNA splice mod = LMNA splicing modulation | Potency, µM (doses to about 46.1 µM), for inactives: top-dose ratio change, negative = inhibition, actives largely listed as inhibitors | HeLa LMNA splicing GFP/RFP minigene ratio, 48 h | 0.01% of 200,000 active; active means well fitted inhibition curve with a large enough effect in the signal ratio, with a control signal flat, not every such curve was filed as active; inconclusive means small, poorly fitted or top-dose-only effect, or effect the other way, or a change in a side signal; the % refers to the signal ratio; further: potency means the concentration at half of the fitted maximal effect
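S3 HeLa stable clones carrying a lamin A-EGFP splicing minigene plus DsRed2 were seeded at 600 cells/well in Opti-MEM with 2% FBS, pin-dosed and incubated 48 h at 37°C. Acumen cytometry (488 nm) gave the GFP/RFP total-intensity ratio.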
12-hLO inh = blocks human 12-lipoxygenase activity; P18054; purified 12-hLO, xylenol orange hydroperoxide absorbance; Potency, µM (top dose mostly 57.1 µM), for the others: at the top dose activity change, negative = inhibition, hits mostly inhibitors; 0.12% of 150,000 active; active means well fitted inhibition curve with a large enough effect; inconclusive means small, poorly fitted or top-dose-only effect; further: potency means the concentration at half of the fitted maximal effect; nearly all actives have a fitted effect of over 55% in size
Target sequence (P18054 whole entry, looked up): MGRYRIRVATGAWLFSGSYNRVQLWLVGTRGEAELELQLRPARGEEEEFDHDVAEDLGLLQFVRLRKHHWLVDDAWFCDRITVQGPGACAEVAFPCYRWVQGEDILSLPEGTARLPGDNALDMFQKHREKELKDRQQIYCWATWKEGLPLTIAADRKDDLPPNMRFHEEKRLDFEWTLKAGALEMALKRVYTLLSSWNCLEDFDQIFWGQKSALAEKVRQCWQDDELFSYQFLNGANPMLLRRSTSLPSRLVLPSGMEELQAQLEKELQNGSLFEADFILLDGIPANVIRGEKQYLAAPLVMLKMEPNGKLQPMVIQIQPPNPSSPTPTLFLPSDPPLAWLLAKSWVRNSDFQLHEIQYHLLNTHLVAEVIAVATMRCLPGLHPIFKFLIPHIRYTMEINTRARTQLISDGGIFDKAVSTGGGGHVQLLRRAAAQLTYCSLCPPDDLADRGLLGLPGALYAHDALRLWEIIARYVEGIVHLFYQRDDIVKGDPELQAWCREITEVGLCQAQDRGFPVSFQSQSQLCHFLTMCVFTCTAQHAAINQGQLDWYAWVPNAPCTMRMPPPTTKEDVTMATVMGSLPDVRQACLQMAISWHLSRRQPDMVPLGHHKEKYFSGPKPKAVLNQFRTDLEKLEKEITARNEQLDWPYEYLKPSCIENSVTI
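Hydroperoxide output read as Fe(III)-xylenol orange absorbance, 573-to-405 nm ratio, after 30 min reaction with 40 uM arachidonic acid. Enzyme: 150 nM purified human 12hLO, 15 min compound preincubation; 25 mM Hepes pH 7.0, room temperature.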
PNC inhibitor = perinucleolar compartment assembly inhibition; PC3M PTB-GFP, PNC prevalence imaging, 16 h; stronger effect = lower value; activity change (PNC), negative = inhibition, % at 10 µM; 3.1% of 140,000 active; AID 2417;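 active means readout at or below -70, meaning at least 70% loss of cells showing the perinucleolar compartment, a nuclear body marking cancer cells; inconclusive means readout between -30 and a set limit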;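 further: plate controls were DMSO wells for no effect and camptothecin positive control wells for full effect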
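Compounds are pinned in duplicate onto adhered PC3M cells stably expressing GFP-tagged PTB and incubated 16 h at 37 C. Cells are then fixed, nuclei stained with Hoechst, and PNC-positive cells counted.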
An asterisk follows results filed as active; ? = inconclusive; . = no result given; [ ] = dose if it differs, or a comment. Unless noted, the call rests on the fitted dose curve; in most records, active means well fitted inhibition curve with a large enough effect (not every such curve was filed as active); inconclusive means small, poorly fitted or top-dose-only effect, or another doubt; inactive means no such curve, though single readings can be large or run the other way. Unless noted, on the % scale 0 is the no-effect control and ±100 the full control effect.

SMILES	HPGD inh	ALDH1A1 block	LMNA splice mod	12-hLO inh	PNC inhibitor
Nc1cc(C(=O)O)ccc1N1CCCCC1	-25.9%	3.5%	-0.8%	2.0%	-100.0*
CCCNC(=O)C(=O)NCCC1=CCCCC1	-1.5%	6.1%	5.6%	-2.7%	11.7
Cc1cc(C)nc(SCC(=O)N/N=C\c2sccc2C)n1	-3.0%	8.4%	-18.9%	-2.6%	67.1
O=C(CCl)N1c2ccccc2OCC1c1ccccc1 (centres undefined)	31.6µM*	0.3%	?	5.8%	?
COc1ccc(CNc2ccc(C)c(C)c2)c(OC)c1OC	.	12.6µM*	.	.	.
Cc1ccc(C)c(N2CCN(C(=O)c3cc(S(=O)(=O)N4CCCCC4)cn3C)CC2)c1	.	.	-10.4%[46 µM]	.	.
Cc1cc(-c2n[nH]c(=S)n2/N=C/c2cccc(O)c2)n[nH]1	.	1.3%	.	.	.
COc1ccc(CNC(=O)CSc2nc3[nH]ncc3c(=O)n2-c2ccccc2Br)cc1	.	15.8µM*	-23.2%[9.22 µM]	.	.
COc1cc(C(=O)OC2CC[C@]3(C)C4CCC5[C@]6(O)CC(O)[C@]7(O)C(CN8CC(C)CCC8[C@]7(C)O)[C@]6(O)C[C@@]53O[C@]24O)cc(OC)c1OC (some centres undefined)	-4.2%	1.9%	-9.6%	-3.9%	.
COc1ccccc1Nc1ccc(N)cc1	.	28.2µM*	-16.9%[46 µM]	.	.
O=C(CSC(=S)N1CCOCC1)Nc1nc(=O)c2ccccc2s1	-21.6%	6.31µM*	-13.5%	-4.5%	25.3
N#CC1=C(N)C(C#N)(C#N)[C@H](c2cccnc2)[C@H]2CN(C(=O)OCc3ccccc3)CC=C12	-16.1%	?	?	-5.9%	?
CCCN1C(=O)/C(=C/c2ccncc2)SC1=S	-12.5%	10µM*	2.9%	-0.9%	?
COc1ccc2c(c1)C(=O)[C@@H](OC(=O)NCCOc1ccccc1)[C@H](c1ccc(OC)c(Br)c1)O2	-10.6%	-6.7%	.	.	.
COC(=O)C1=C(C)N(Cc2ccccc2)C2=C(C(=O)c3ccccc3)C(c3ccccc3)[C@@](O)(C(=O)OC)C(=O)N2C1c1ccccc1 (some centres undefined)	.	-1.0%[13.5 µM]	.	.	.
S=C1NCCc2ccccc2C1c1ccccc1 (centres undefined)	39.8µM*	-6.6%	?	28.2µM*	-0.4
COc1ccc(OCCC(=O)OCC(=O)NCCC2=CCCCC2)cc1	.	12.6µM*	?	.	.
O=C(CSc1nnc(-c2c[nH]c3ccccc23)o1)N(Cc1ccccc1)c1ccc(F)cc1	-21.5%	8.6%	?	12.1%	18.1
CN(C)S(=O)(=O)c1cccc(C(=O)N(Cc2ccc(F)cc2)Cc2ccco2)c1	-5.7%	25.1µM*	?	-11.1%	-23.6
Cc1ccc(-c2cc(C(=O)Nc3cc(C)ccc3C)[nH]n2)c(O)c1	-12.7%	-0.7%	5.0%	6.4%	-84.3*
COc1ccc(NCc2c(O)ccc3ccccc23)cc1	-8.2%	1.58µM*	.	?	.
CN(C)c1ccc(CNC(=O)C2CCN(S(=O)(=O)c3ccc4c(c3)CCC(=O)N4)CC2)cc1	-14.6%	17.8µM*	-18.8%	3.2%	13.4
CC(=O)c1ccc(N2CCN(c3ncnc4c3nc3n4CCCC3)CC2)cc1	.	.	-12.6%[46 µM]	.	.
N#Cc1ccc(N=c2ssnc2Cl)cc1	2µM*	1.58µM*	?	-5.0%	?
O=C(CSc1nc2ccccc2nc1Cc1ccccc1)N1CCCc2ccccc21	.	.	4.6%[46 µM]	.	.
SMILES	HPGD inh	ALDH1A1 block	LMNA splice mod	12-hLO inh	PNC inhibitor
O=C(O)c1ccc(NS(=O)(=O)c2ccc3nnn(O)c3c2)cc1	-18.3%	-6.8%	-6.2%	4.9%	-107.3*
COc1ccc(C2=CSC3=C(C(=O)c4cccc(S(=O)(=O)N(C)C)c4)CCN23)cc1	-16.9%	2µM*	5.2%	-11.9%	?
CC1=C(C(=O)OC(C)C)C(c2cccs2)NC(=S)N1 (centres undefined)	-9.1%	3.16µM*	-6.8%	-0.7%	?
CCCCNC(=O)c1ccc(Cc2nc3ccccc3[nH]2)cc1	-5.0%	-3.4%	.	4.0%	.
Cc1ccc(N=Nc2c(O)n(CN3CCOCC3)c3ccccc23)cc1	-3.9%	-3.8%	?	-10.3%	-15.6
O=C(c1ccc(C(=O)N2CCCCCC2)cc1)N1CCCCCC1	7.94µM*	17.8µM*	-8.0%	3.0%	63.4
CC(C)Oc1ccc(CNC(=O)CC(c2ccccc2)c2cc(Cl)ccc2O)cc1 (centres undefined)	-19.6%	-1.2%	?	-10.8%	71.1
COc1nc(C)ccc1-c1noc(-c2ccccn2)n1	22.4µM*	-6.5%	17.4%	0.6%	5.5
O=C(O)c1ccc(Cl)c(S(=O)(=O)Nc2ccccc2F)c1	-6.9%	1.2%	.	1.4%	.
Cc1ccc(-n2ncc(C(=O)N3CCN(Cc4ccccc4)CC3)c2C2CCN(C(=O)OC(C)(C)C)CC2)c(C)c1	.	.	-4.0%[46 µM]	.	.
CCOC(=O)c1c(C)[nH]c(C(=O)C(C)Cl)c1C (centres undefined)	.	22.4µM*	?	.	.
COc1ccc(CN=C2NN=C(c3cccc(OC)c3)CS2)cc1	.	8.91µM*	?	.	.
CN(C)CCNc1c(N)c(=O)oc2ccccc12	.	-8.9%	.	.	.
C=C1CC[C@H](O)C/C1=C/C=C1\CCC[C@]2(C)[C@H]1CC[C@H]2[C@@H](C)/C=C\[C@@H](C)C(C)C	-6.4%	-3.9%[20.9 µM]	?	-0.3%[25.6 µM]	.
CCOc1ccc(N2C(=O)CC(SCc3nc4ccccc4[nH]3)C2=O)cc1 (centres undefined)	.	4.47µM*	.	.	.
CC(C)(C)NC[C@H](O)COc1cccc2c1C[C@@H](O)[C@@H](O)C2	-3.9%	-0.4%[20.9 µM]	?	-4.3%[25.6 µM]	.
O=C(CSc1nc2ccccc2o1)N/N=C/c1ccccc1	-6.6%	5.2%	-11.2%	-2.9%	23.6
COc1ccc(C)cc1S(=O)(=O)Nc1ccc(F)c(Cl)c1	28.2µM*	-5.3%	-7.4%	7.8%	?
COc1cccc(C2=NOC(C(=O)Nc3cccnc3)C2)c1 (centres undefined)	-12.8%	6.7%	24.5%	-7.6%	38.0
CCCCC(=O)Nc1ccc(C(=O)NNC(=S)NC(=O)c2cccs2)cc1	.	25.1µM*	?	-7.1%	?
CC[C@@H](Nc1ncnc2nc[nH]c12)C(=O)O	0.6%	-16.6%[13.5 µM]	.	1.1%[11.4 µM]	.
C=CCOC(=O)/C(=C\c1ccccc1)NC(=O)c1ccco1	-9.7%	1.1%	2.5%	-1.9%	-16.4
O=C(NCCc1ccccc1F)C1CCCN1S(=O)(=O)c1ccc2ccccc2c1 (centres undefined)	15.8µM*	2.4%	?	-7.7%	-9.9
Cc1cnc(NC(=O)CSc2nc3ccccc3c(=O)[nH]2)s1	15.8µM*	-4.8%	-10.2%	3.7%	-11.9
Cc1ccc(C(=O)Nc2ccccc2C(=O)N2CCCCCC2)cc1	.	10.6%	.	.	.
CCCOc1ccc(N2C(=O)CC(N(O)c3ccccc3)C2=O)cc1 (centres undefined)	4.0%	?	-4.7%	-26.5%	-89.0*
Cc1nn(Cc2ccccc2Cl)c(C)c1N	-0.4%	-3.7%	-7.0%	-0.9%	81.9
O=C(CSCc1ccc([N+](=O)[O-])cc1)NC1CCCCCC1	.	25.1µM*	.	.	.

Screening data: PubChem, National Center for Advancing Translational Sciences (NCATS)
